Screening data (PubChem)
Only some compounds are listed: those with a hit (about 14% of all), similar ones and a draw of the others.
AID923: qHTS Assay for Allosteric/Competitive Inhibitors of Caspase-1: Spectroscopic Profiling in AFC Spectral Region; Potency, µM (titrated, usually from 57.5 µM), without a hit: at the highest dose fluorescence increase, most hits filed as activators; compound fluorescence, AFC spectral region (405/520 nm); actives 1.1% (n = 75,000); note: potency is the fitted concentration of half-maximal effect; 0% is about no effect
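Compound autofluorescence profiled at 405 nm ex/520 nm em during kinetic caspase 1 run (50 nM enzyme, 5 uM Ac-WEHD-AFC, HEPES pH 7.5, 10 mM DTT). Titration up to 57 uM; baseline from regression intercept, normalized to AFC standard curve.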
4-MU autofl: compound fluoresces in the 4-MU spectral region. compound autofluorescence, 340/450 nm, 4-MU equivalents; hits give high values. max dye-equivalent concentration, M. actives 11% (n = 59,000). AID 589; in the data active = max dye-equivalent concentration above about 10 nM; inconclusive = mostly about 1.1 nM to 9.6 nM
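Compounds in 100 mM Tris, pH 8.0, incubated 15 min at room temperature, then fluorescence read at 340 nm excitation/450 nm emission. Signal converted to 4-MU dye-equivalent concentration using an on-plate six-point 4-MU standard curve.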
CRE Fsk mod: modulators of forskolin-stimulated CRE signaling in CHO cells. CHO CRE-bla reporter (cAMP response element driving beta-lactamase), forskolin EC10, beta-lactamase ratio. Potency, µM (doses to about 38.2 µM), inactives show at the top dose activity change, negative = inhibition, usual class: activators. actives 2.5% (n = 71,000); active = well fitted activation curve with a large enough effect in the signal ratio, with a control signal flat, not every such curve was filed as active; inconclusive = small, poorly fitted or top-dose-only effect, or effect the other way, or a change in a side signal; the % refers to the signal ratio; note: potency is the fitted concentration of half-maximal effect; % of control where 0% means no effect
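Beta-lactamase reporter under a cAMP responsive element in CHO cells; compounds tested in titration series against EC10 NKH 477, 3 h at 37 °C. Read-out: CCF4 FRET ratio 460nm/530nm (excitation 405nm) giving %Activity, fitted to AC50.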
HSD17B inh: HSD17B dehydrogenase inhibition | Q99714 | recombinant HSD17B10, NADH fluorescence kinetic | Potency, µM (highest dose often 57.1 µM), without a hit: at the top dose activity change, negative = inhibition, actives largely listed as inhibitors | actives 7.6% (n = 75,000);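 note: the protocol describes HADH2 (HSD17B10) and not the HSD17B4 of the title; potency is the fitted concentration of half-maximal effect; % is set by controls: 0 for no effect and ±100 for the full control effect; nearly all actives have a fitted effect of over 70% in size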
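His-tagged E. coli-expressed HADH2 at 20 nM in 100 mM Tris-HCl pH 9.0 with 0.01 % Tween-20, preincubated 15 min with compound at room temperature. Reaction with 1 mM NAD+ and 90 uM beta-hydroxybutyryl coenzyme A; NADH fluorescence (360/450 nm) read kinetically over 4 min, last minus first point.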
HADH2 inh: HADH2 (human) dehydrogenase inhibition; actives 3.4% (n = 73,000); Q99714; recombinant HADH2, NADH fluorescence, beta-hydroxybutyryl-CoA; Potency, µM (series often up to 57.1 µM), inactives show at the highest dose activity change, negative = inhibition, hits mostly inhibitors; note: potency is the fitted concentration of half-maximal effect; % is set by controls: 0 for no effect and ±100 for the full control effect; nearly all actives have a fitted effect of over 60% in size
Target sequence (Q99714 whole entry, looked up, one chain of several): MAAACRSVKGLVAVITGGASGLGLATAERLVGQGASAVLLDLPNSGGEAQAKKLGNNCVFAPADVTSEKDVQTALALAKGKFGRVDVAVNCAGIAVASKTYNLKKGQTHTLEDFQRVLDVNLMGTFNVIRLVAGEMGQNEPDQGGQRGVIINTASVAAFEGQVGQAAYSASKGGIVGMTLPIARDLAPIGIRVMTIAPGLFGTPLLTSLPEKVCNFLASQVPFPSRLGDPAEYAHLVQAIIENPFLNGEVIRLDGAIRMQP
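Buffer 100 mM Tris-HCl pH 9.0/0.01% Tween-20; HADH2 20 nM; NAD+ 1 mM; beta-hydroxybutyryl-CoA 90 uM (all final). 15 min cpd preincubation, RT.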
A350 fluor: A350 region autofluorescence | Compound autofluorescence, 340/450 nm, Alexa 350 dye-equivalents; hits give high values | max dye-equivalent concentration, M | actives 11% (n = 59,000) | AID 590; in the data active = max dye-equivalent concentration above about 10 nM; inconclusive = mostly about 1.1 nM to 9.6 nM
Numbers without * were called inactive; i = inactive; u = inconclusive; x = no result shown; ! = a repeat was not active; [ ] = remark or other dose. Unless noted, calls come from the whole dose curve; as a rule, active = well fitted curve in the direction sought with a large enough effect; inconclusive = small, poorly fitted or top-dose-only effect, or another doubt; inactive = no such curve, though single readings can be large; an effect the other way counts as inactive or inconclusive.

SMILES	AID923	4-MU autofl	CRE Fsk mod	HSD17B inh	HADH2 inh	A350 fluor
Cc1cc(C(=O)OCC(=O)Nc2ccc(F)cc2)c(C)o1	2%	i	-6%	4%	-1%	i
Nc1c(S(=O)(=O)O)cc(S(=O)(=O)O)c2ccc(N=Nc3ccccc3)c(O)c12	-1%[11.5 µM]	1.1e-08M*	1%[7.6 µM]	-12%[11.4 µM]	-4%[11.4 µM]	1.3e-08M*
CCOCCc1nnc(NC(=O)c2cc(OC)c(OC)c(OC)c2)s1	-2%	i	10µM*	-2%	9%	i
O=c1c(-c2ccccc2)c(O)nc2ccccn12	5%	1.4e-08M*	0%	-24%	-6%	1.9e-08M*
COCCCn1c(-c2ccc(OC)cc2)nc2nc3ccccc3nc21	12%	5.8e-07M*	15%	32µM*	31%	8e-07M*
COc1cc(/C=N/n2c(SC)nnc(C(C)(C)C)c2=O)ccc1O	2%	x	u	-8%	-11%	x
c1ccc(-c2cccc(N3CC4(CCNCC4)C3)c2)cc1	3%	i	6%	32µM*	-17%	i
CCCc1cc(N2CCN(c3ccccn3)CC2)n2nc(C)c(-c3ccccc3)c2n1	1%	3.5e-07M*	-17%	7.9µM*	u	3.3e-07M*
Cc1cc(N)c2cc(NC(=O)Nc3ccc4nc(C)cc(N)c4c3)ccc2n1	8%[11.5 µM]	4.6e-08M*	-1%[7.6 µM]	-30%[11.4 µM]	16%[11.4 µM]	5.1e-08M*
COCCNc1ncnc2ccc(-c3ccccc3OC)cc12	1%	i	u	25µM*	u	i
COc1cc(OC)c(NC(=O)CCNS(=O)(=O)c2cc(Br)cnc2N)cc1Cl	0%	i	-23%	-12%	-2%	i
CCSCCOC(=O)C1=C(C)NC2=C(C(=O)CCC2)C1c1coc2ccccc2c1=O (stereo unspecified)	7%	x	11%	1%	-3%	x
Brc1ccc(C2=Nn3c(nnc3-c3n[nH]c4c3CCC4)SC2)cc1	0%	i	5µM*	2%	3%	i
CC(=O)Nc1ccc(S(=O)(=O)Nc2cccc(-c3nc4cc(C)ccc4o3)c2)cc1	1%	i	11%	-6%	-2%	i
Cn1c(C(C#N)C2=C(Cl)C(=O)N(c3ccccc3)C2=O)nc2ccccc21 (stereo unspecified)	0%	1.9e-08M*	u	-15%	u	3e-08M*
CCN(CC)C(=O)CN(C#N)c1nc(NC(C)C)nc(NC(C)C)n1	x	i	x	x	x	i
CCC(C)(C)n1nnnc1C(c1cc2ccc(OC)cc2[nH]c1=O)N1CCN(C2CCCCC2)CC1 (stereo unspecified)	5%	u	-9%	-4%	7%	u
Oc1c(C=NCc2ccncc2)sc2ccccc12	x	1.3e-08M*	x	x	x	1.7e-08M*
O=C(Nc1cccc(NC(=O)c2cccnc2)c1)c1cccnc1	1%	i	0%	9%	-2%	i
CCOc1ccc(OCc2ccc(C(=O)O)o2)cc1	-1%	1.1e-08M*	-25%	-8%	-13%	1e-08M*
Cc1ccc2[nH]c(=O)c(CN(Cc3cccnc3)C(=O)c3ccncc3)cc2c1	1%	1.9e-08M*	5%	u	-13%	2.4e-08M*
COCCOC(=O)C1=C(C)Nc2ncnn2C1c1ccccc1 (stereo unspecified)	3%	i	15%	9%	-9%	u
O=C(Nc1cccc2c1CCCC2)c1ccc(Br)o1	0%	x	2%	-1%	-1%	x
O=C1CC[C@@]23/C=C/C(=O)NCCCCNCCCNC(=O)/C=C/c4ccc(c2c4)OC3C1 (stereo partly specified)	1%	x	x	0%	x	x
CN(C)c1ccc(-c2cncnc2NCCc2cnc[nH]2)cc1	0%	i	-17%	1%	10%	i
SMILES	AID923	4-MU autofl	CRE Fsk mod	HSD17B inh	HADH2 inh	A350 fluor
CC1CC(OC(=O)c2ccccc2O)CC(C)(C)C1 (stereo unspecified)	-4%	x	0%	-12%	-1%	x
CC[N+](C)(C)Cc1ccccc1Br	-1%	2e-08M*!	0%[17.1 µM]	4%	-5%	1.7e-08M*!
CCO[P@]1(=O)OC[C@@H]2O[C@H](n3cnc4c(N)ncnc43)[C@H](O)[C@@H]2O1	-3%[11.5 µM]	i	7%[7.6 µM]	12%[11.4 µM]	0%[11.4 µM]	i
O=c1cc(NCc2ccco2)[nH]c(=O)n1-c1ccc(Br)cc1	1%	i	7%	-14%	-1%	i
Cc1cccc(N2CCN(c3nc4ccc(Cl)cc4n4cnnc34)CC2)c1C	0%	x	6%	25µM*	3%	x
Clc1nnc2ccc(-c3ccccc3)nn12	1%	x	u	25µM*	u	x
CC(=O)C(C)Oc1ccc2c3c(c(=O)oc2c1C)CCCC3 (stereo unspecified)	6%	u	u	25µM*	-126%	1.2e-08M*
COc1ccc2sc(N3C(=O)C4CC=C(C)CC4C3=O)nc2c1 (stereo unspecified)	-1%	2.7e-08M*	7%	-1%	2%	2.1e-08M*
CCC(=O)c1cc2c(cc1NC(=O)C(C)C)OCCO2	1%	2.5e-08M*	u	u	10%	3.2e-08M*
CC(=O)Nc1ccc(-c2nc3c(C)cccc3[nH]2)cc1	0%	i	u	32µM*	32µM*	i
CN(CC(=O)NCc1cccs1)S(=O)(=O)c1cccc2nsnc12	1%	i	-29%	1%	-2%	i
CC(=O)Nc1cc2c(cc1C(=O)C(C)C)OCCO2	1%	3.6e-08M*	22%	u	-16%	3.1e-08M*
Cc1ccc2nc(-c3ccccc3)cn2c1	1%	i	-9%	32µM*	44%	i
COc1cccc(Oc2coc3c(CN4CCOCC4)c(O)ccc3c2=O)c1	21%	7.9e-07M*	-4%	25µM*	39%	1.1e-06M*
Cc1cc(C)n(-c2ncnc3sc4c(c23)CCCC4)n1	2%	u	-14%	25µM*	-11%	u
N#Cc1cccc(NC(=O)N2CC3(CCN(C(=O)c4cccc(F)c4)CC3)C2)c1	-1%	i	-9%	5%	-2%	i
COCCNC(=O)c1ccccc1NC(=O)C1COc2ccccc2O1 (stereo unspecified)	2%	2.2e-08M*	14%	-1%	14%	2e-08M*
N#Cc1nc(-c2ccco2)oc1NCCCN1CCOCC1	1%	u	6%	25µM*	32µM*	u
CC(=O)/C=C\C1[C@]2(C)CCCC(C)(C)C2CC[C@@]1(C)O (stereo partly specified)	-2%	x	x	3%	x	x
